# Source: PubChem BioAssay (Sanford-Burnham Center for Chemical Genomics)
# SENP8 block-1 – SENP8 protease inhibitors, primary screen, biochemical, luminescence | Sentrin-specific protease 8 (Homo sapiens), Q96LD8 | purified SENP8, Z-RLRGG-aminoluciferin cleavage | inhibition, % at 10 µM | 1.2% of 330,000 active | AID 2540, 2010; in the data active = inhibition above about 50%
# Target sequence (Q96LD8 whole entry, looked up): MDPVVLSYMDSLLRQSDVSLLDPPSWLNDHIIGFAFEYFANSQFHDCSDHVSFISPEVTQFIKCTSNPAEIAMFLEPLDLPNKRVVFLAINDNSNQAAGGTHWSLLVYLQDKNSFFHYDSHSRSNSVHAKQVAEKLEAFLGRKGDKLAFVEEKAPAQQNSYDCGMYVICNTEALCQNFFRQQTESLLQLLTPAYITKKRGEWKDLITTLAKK
# TRAIL sens C8 – viability loss with TRAIL in NB7+C8 cells, primary screen, TRAIL sensitizer project, cell-based, ATPlite luminescence; inhibition (viability loss, TRAIL sensitization), % at 10 µM; 1% of 360,000 active; AID 624354, 2012;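 active = compounds causing at least 50% loss of cell viability in the single-dose screen, relative to plate controls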
# SENP7 inh – SENP7 protease inhibitors, primary screen, biochemical, luminescence, uHTS. Sentrin-specific protease 7 (Homo sapiens), Q9BQF6. recombinant SENP7, Z-RLRGG-aminoluciferin luminescence, 40 min. inhibition, % at 5 µM. 1.5% of 330,000 active. AID 434973, 2010;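 active = inhibition above about 50% at the single test dose, limit read from the data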;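 also: plate controls were DMSO with enzyme for no effect and no enzyme buffer wells for full effect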
# Target sequence (Q9BQF6 706-1050 limits assumed): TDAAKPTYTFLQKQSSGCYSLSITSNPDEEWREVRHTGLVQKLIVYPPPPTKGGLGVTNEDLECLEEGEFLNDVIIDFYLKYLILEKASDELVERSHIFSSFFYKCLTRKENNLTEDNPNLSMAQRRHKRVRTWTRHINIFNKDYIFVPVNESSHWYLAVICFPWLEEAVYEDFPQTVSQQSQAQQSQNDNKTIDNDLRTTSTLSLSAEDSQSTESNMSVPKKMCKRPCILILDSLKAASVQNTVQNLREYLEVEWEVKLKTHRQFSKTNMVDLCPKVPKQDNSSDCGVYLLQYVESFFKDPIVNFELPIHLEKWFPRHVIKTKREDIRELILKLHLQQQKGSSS
# SENP6 block – SENP6 protease inhibitors, primary screen, biochemical, luminescence, uHTS; Sentrin-specific protease 6 (Homo sapiens), Q9GZR1; Recombinant SENP6 catalytic domain, aminoluciferin luminescence; inhibition, % at 10 µM; 1.8% of 330,000 active; AID 2599, 2010;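 active = inhibition above about 50% at the single tested dose, limit read from the data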;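 also: plate controls were DMSO wells with enzyme for no effect and DMSO wells lacking enzyme for full effect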
# PPC-1+TRAIL kill – compounds killing PPC-1 cancer cells with TRAIL present, primary screen, TRAIL potentiator project, ATPLite luminescence, uHTS; PPC-1 cells + TRAIL, ATPLite viability luminescence; cell killing (% activity), % at 4 µM or 5 µM; 0.41% of 220,000 active; AID 1443, 2008;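 active = cell killing above 50% in the first pass at 4 µM, then a duplicate retest at 5 µM averaging 50% or more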;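 also: plate controls were cells with TRAIL plus DMSO for no effect and medium-only wells lacking cells for full effect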
# SENP8 block-2 – human SENP8 protease inhibitors, primary screen, biochemical, fluorescence, Nedd8 protein substrate, uHTS; Sentrin-specific protease 8 (Homo sapiens), Q96LD8; recombinant SENP8; inhibition, % at 20 µM; 0.64% of 360,000 active; AID 602440, 2012; in the data active = inhibition mostly above about 40%, no sharp cut-off; inactive = mostly below about 27%
# * hit, by the source's call; i = inactive; . = not tested or not shown. Rows were chosen to be rich in hits. Some 3% of all compounds tested hit in one or more screens of this group.
SMILES,SENP8 block-1,TRAIL sens C8,SENP7 inh,SENP6 block,PPC-1+TRAIL kill,SENP8 block-2
Nc1ccc(Oc2ncccn2)cc1,4,-17,16,31,.,82*
CCCN1C(=O)/C(=N\OCC(=O)NCC(F)(F)F)c2ccccc21,-2,12,2,2,-9,10
Cc1ccc(-c2nnc(NC(=O)c3ccco3)s2)cc1,-3,68*,8,2,.,-187
Cc1cc(C(C)(C)C)cc(C)c1COC(=O)CN1C(=O)NC2(CCCC2)C1=O,-6,13,-2,-15,.,11
Cc1cc(C)nc(SCC(=O)N(C)CC(=O)Nc2c(Cl)cccc2Cl)n1,-4,-2,7,5,.,17
CCOC(=O)C1=C(C)N=c2sc(=Cc3cc(Cl)c(OCC(=O)O)c(Cl)c3)c(=O)n2C1c1cccc(OC)c1 (configuration not stated),.,6,.,.,.,14
CC(=O)c1cc2c(cc1NS(=O)(=O)c1ccccc1F)OCO2,-8,0,-5,8,8,-5
CCN(c1cccc(C)c1)S(=O)(=O)c1ccc2c(c1)N(C(C)=O)CCS2,7,-6,6,9,.,9
CN1C[C@@H]2[C@@H]3C(=O)N(Cc4ccccc4)C(=O)[C@@H]3[C@](Cc3ccccc3)(C1=O)N2C(=O)c1ccc(C(C)(C)C)cc1,.,65*,.,.,.,-1
CCOC(=O)C1(C)/C(=N/Nc2cccc(Cl)c2)C(=O)C(=O)N1c1ccccc1 (configuration not stated),9,1,3,-1,4,43*
O=C1C(NS(=O)(=O)c2ccc(Br)cc2)=C(N2CCCCC2)C(=O)c2ccccc21,2,12,5,25,.,64*
Cc1ccc(-n2[nH]c(C)c(C=Nc3ccc4[nH]c(=O)[nH]c4c3)c2=O)cc1C,-7,51*,6,15,40,35
COc1ccc(Oc2c(Cl)cnn(-c3ccc(F)cc3)c2=O)cc1,8,87*,-1,-2,7,12
CCCCCCCCN1C(=O)[C@H](CC(=O)N2CCN(C(=O)C3CC3)CC2)C[C@@]2(C(=O)OCC)CCCC=C12,.,8,.,.,.,11
CCCNC(=O)C1(C)CCN(C(=O)c2ccc(OC)cc2OC)C1 (configuration not stated),.,-8,.,.,.,13
CSCC[C@H](NC(=O)c1ccco1)c1nnc2ccccn12,-4,-12,0,16,.,6
CC(OC(=O)c1cc(O)c2ccccc2c1O)C(=O)Nc1ccc(C(N)=O)cc1 (configuration not stated),17,57*,7,37,.,-345
NS(=O)(=O)c1ccc(N/C=C\C(=O)c2ccc(F)cc2)cc1,64*,-2,70*,43,23,-432
Oc1ccc(/C=N/NC(=S)Nc2cccnc2)c(O)c1,9,80*,3,14,28,-97
CNS(=O)(=O)c1cccc(C(=O)NNC(=O)c2ccc(COc3ccccc3)cc2)c1,-1,6,-9,9,.,4
COc1ccc(-c2cc3c(=O)n(CC(=O)N4CCN(C)CC4)ncn3n2)cc1,-19,59*,-7,-24,.,-106
C[C@H](NC(=O)c1[nH]cnc1C(=O)Nc1ccc(CNC(=O)OC(C)(C)C)cc1)C(=O)OCc1ccccc1,5,75*,-7,-2,-13,3
Cc1ccc(S(=O)(=O)Cc2cc(F)c([N+](=O)[O-])cc2[N+](=O)[O-])cc1,3,65*,3,-13,.,21
Cc1cc(C)n2nc(C(=O)Nc3ccc4c(c3)OCCO4)nc2n1,8,51*,-14,-4,.,2
O=C1Nc2ccccc2N2CCCC12 (configuration not stated),24,.,13,68*,-3,.
SMILES,SENP8 block-1,TRAIL sens C8,SENP7 inh,SENP6 block,PPC-1+TRAIL kill,SENP8 block-2
Cn1nnnc1SCC(=O)Nc1cc(S(=O)(=O)N2CCCCC2)ccc1Cl,-12,-4,-7,-8,.,2
C#CCOCCOCCOCCNc1nc(N2CCN(C(=O)CCCCCCCCCCNC(=O)[C@H](CCCCN)n3cc(C[C@@H](C)CC)nn3)CC2)nc(N2CCN(C(=O)CCCCCCCCCCNC(=O)[C@@H]([C@H](C)O)n3cc(C)nn3)CC2)n1,-32,96*,7,-44,.,28
CC(C)c1ccc(COc2ccc(C(=O)N3CCOCC3)cc2)cc1,2,20,7,3,-14,4
O=C(CCl)N1CCN(S(=O)(=O)c2ccc3ccccc3c2)CC1,5,81*,5,-10,.,9
Nc1c(S(=O)(=O)c2cccs2)c2nc3ccccc3nc2n1CCc1ccccc1,31,.,27,53*,11,.
COc1cc2c(-c3ccccc3)c(C)oc2cc1/C=N/NC(N)=S,-6,14,3,-2,.,-291
Cn1c(=O)c2c(SCC(=O)Nc3ccccc3F)nc(C3CC3)nc2n(C)c1=O,-1,50*,-13,-12,.,16
CC1(C)N=C(N)N=C(N)N1c1ccc(CCCCc2ccccc2)cc1,.,65*,.,.,.,12
Cc1ccc2oc3ccccc3c(=O)c2c1,.,13,.,.,.,-21
COc1ccc(-c2cc3c(=O)n(CC(=O)NCCCN4CCN(Cc5ccccc5)CC4)ncn3n2)cc1,9,80*,-8,5,.,-130
O=C(Cc1ccsc1-c1ccccc1)NO,-1,63*,-5,-22,7,27
COCCNC(=O)c1c[nH]c2ccc(S(=O)(=O)N3CCc4ccccc43)cc2c1=O,3,71*,1,4,43,-19
O=[N+]([O-])c1cccnc1N/N=C/c1ccccc1O,87*,51*,97*,93*,20,10
COc1ccc(-n2nnc3c(SCC(=O)Nc4ccc5c(c4)OCCO5)ncnc32)cc1,16,.,20,54*,16,.
Cn1nnc(NC(=S)NC(=O)c2cccc3c(Cl)cccc23)n1,7,2,3,1,.,5
COc1cc(NC(=O)c2ccccn2)cc(OC)c1OC,-8,3,-3,-13,-6,2
COc1ccc(C(=O)c2c[nH]c3ccccc23)cc1,14,48*,31,32,37,16
COc1cc(/C=C2/C(=O)N(c3ccc(Br)cc3)N=C2C)cc(OC)c1OC,-9,-2,20,20,.,49*
COC(=O)COc1ccc2c(=O)c(-c3ccccc3)coc2c1,5,4,2,4,0,5
CCCOC(=O)c1ccc(-c2ccc(C=O)o2)cc1,-15,9,-17,-14,50*,-13
CS(=O)(=O)c1cnc2c(-c3ccc(F)cc3)cnn2c1N,-7,36,3,-5,31,-22
CCC(C)NS(=O)(=O)c1ccc(NC(=O)c2cccs2)cc1 (configuration not stated),-1,-5,23,8,19,-5
